In PubChem BioAssay (NCATS):
Records with an inconclusive call do not appear. Entries that show only a call come without a potency. Active and inactive are the calls of the source. Calls follow the shape of the dose curve; as a rule, active = well fitted inhibition curve with a large enough effect; inconclusive = small, poorly fitted or top-dose-only effect; inactive = flat fitted curve, though single readings scatter.

Target: Calcium and integrin-binding protein 1 (Homo sapiens) (UniProt Q99828)
Assay: Primary qHTS for Identification of Calcium Integrin Binding Protein 1 (CIB1) Competitor (AID 1508620);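 also: GST tagged CIB1 binding a fluorescein labelled alphaIIb integrin peptide tracer; top concentration of the series differs between compounds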
Conditions: CIB1-GST / FITC-alphaIIb peptide fluorescence polarization; series mostly up to 114 µM
How it was run: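 Fluorescence polarization competition: CIB1-GST (1 uM final) preincubated with compound 15 min at room temperature, then FITC-labeled alphaIIb peptide (100 nM final) added for another 15 min. Polarization read at Ex 480/Em 540.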

Sequence of Calcium and integrin-binding protein 1 (Homo sapiens) (Q99828 whole entry, looked up): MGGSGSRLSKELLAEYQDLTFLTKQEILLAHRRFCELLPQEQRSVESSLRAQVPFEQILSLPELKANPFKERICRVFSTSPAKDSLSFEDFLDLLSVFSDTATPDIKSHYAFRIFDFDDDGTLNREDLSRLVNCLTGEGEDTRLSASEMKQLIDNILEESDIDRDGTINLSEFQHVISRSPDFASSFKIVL

Row | SMILES | Potency
1 | COc1cccc(C2c3c(ncn(-c4ccccc4-c4ccccc4)c3=N)Oc3ccc4ccccc4c32)c1 (stereo not given) | inactive
2 | c1ccc(CNc2ccc(N3CCOCC3)cc2)cc1 | inactive
3 | O=C(Nc1ccc(Cl)c(Cl)c1)Nc1nnc(Br)s1 | inactive
4 | Cc1ccc(CNc2ccc(N3CCN(C)CC3)cc2)cc1 | inactive
5 | N#Cc1ccc(CSc2nc3ncc(Br)cc3[nH]2)cc1 | inactive
6 | COc1ccc(C2=Nn3c(nnc3-c3ccc(OC)cc3)SC2)cc1 | inactive
7 | COc1ccc(NS(=O)(=O)c2ccccc2)cc1NS(=O)(=O)c1ccccc1 | inactive
8 | CCCCN1C(=O)c2ccccc2NC1c1ccc(OC)c(COc2ccc(NC(C)=O)cc2)c1 (stereo not given) | inactive
9 | O=C(Nc1ccc2ccccc2c1)Nc1nnc(-c2cccnc2)s1 | inactive
10 | COC(=O)c1ccc2c(c1)S(=O)(=O)NC2=O | inactive
11 | C=CCNc1oc(-c2cccnc2)nc1C#N | inactive
12 | Cc1cccc(-n2cnc3cc(C(=O)N4CCC(C(F)(F)F)CC4)ccc32)c1 | inactive
13 | Cc1cc(NCc2ccc(NC(=O)Cc3ccc(Cl)c(Cl)c3)cc2)no1 | inactive
14 | Nc1cc(-c2nc(Nc3ccc(F)c(F)c3)c3ccccc3n2)ccn1 | inactive
15 | COc1ccc(C2Oc3ccccc3C(=O)N2Cc2ccccc2)cc1COc1ccc(NC(C)=O)cc1 (stereo not given) | inactive
16 | O=C(Nc1nnc(-c2ccncc2)s1)Nc1cc(C(F)(F)F)ccc1F | inactive
17 | Cc1cc(C)nc(NC(=S)N2CCN(c3cc(C(F)(F)F)nc(C)n3)CC2)c1 | inactive
18 | Cc1ccc(NS(=O)(=O)c2ccc(-c3ccccc3)cc2)cc1C | inactive
19 | COc1cccc(C2c3c(ncn(-c4ccc(Br)cc4)c3=N)Oc3ccc4ccccc4c32)c1 (stereo not given) | inactive
20 | CCOC(=O)C1CCN(C(=O)C(C)(C)NC(=O)Nc2ccc([N+](=O)[O-])cc2)CC1 | inactive
21 | Cc1cccc(-c2ccc3ncnc(NCc4cccnc4)c3c2)c1 | inactive
22 | Cc1cnc(-c2ccccc2C(C)C)nc1NCc1cccs1 | inactive
23 | COc1ccccc1C1=Nn2c(nnc2-c2ccccc2OC)SC1 | inactive
24 | CC(C)Oc1ccc(C(=O)Nc2ccc(-c3nc4ccccc4[nH]3)cc2)cc1 | inactive

Row | SMILES | Potency
25 | COc1ccc(C2Nc3ccccc3C(=O)N2Cc2ccco2)cc1COc1ccccc1C (stereo not given) | inactive
26 | O=Cc1ccc(-c2ccc3ncnc(NCc4cccs4)c3c2)o1 | inactive
27 | O=C1CCCC2=C1C(c1c(Cl)cccc1Cl)N=C(Nc1nc3ccccc3o1)N2 (stereo not given) | inactive
28 | O=S(=O)(c1c(F)cccc1F)C1CCN(S(=O)(=O)c2ccc3c(c2)OCCO3)CC1 | inactive
29 | COc1ccc(OC)c(C2=Nn3c(nnc3-c3ccc(OC)c(OC)c3)SC2)c1 | inactive
30 | O=S(=O)(c1ccc2c(c1)OCCO2)N1CCN(S(=O)(=O)c2cccs2)CC1 | inactive
31 | OC(c1ccccc1)(c1ccccc1)c1cnc2ccccn12 | inactive
32 | Clc1cccc(-c2ccc3ncnc(NCc4cccnc4)c3c2)c1 | inactive
33 | O=C(Nc1ccc(Cl)c(Cl)c1)Nc1nc(-c2ccncc2)cs1 | inactive
34 | COc1ccc(-n2cnc3c(c2=N)C(c2cccc(OC)c2)c2c(ccc4ccccc24)O3)cc1 (stereo not given) | inactive
35 | CC(C)(C)NS(=O)(=O)c1cccc(-c2nnc(SCc3ccc(C(=O)O)cc3)n2-c2ccccc2)c1 | inactive
36 | Cc1cc(C)nc(NC(=S)N2CCN(c3cc(Cl)cc(Cl)n3)CC2)c1 | inactive
37 | O=C(OCC#CCSc1nnc(-c2cccc3ccccc23)o1)c1ccc(Br)cc1 | inactive
38 | COc1cccc(CCC(=O)NCCc2nc3ccccc3n2CCOc2ccc(C)cc2)c1 | inactive
39 | Cc1cnc(-c2ccccc2CO)nc1NCC1CCN(c2cccnc2)CC1 | inactive
40 | CCOC(=O)c1ccoc1-c1ccc2ncnc(NCc3ncc[nH]3)c2c1 | inactive
41 | O=C(CNC(=O)c1ccccc1)OC(C(=O)Nc1cc([N+](=O)[O-])ccc1F)c1ccccc1 (stereo not given) | inactive
42 | Cc1cc2c(s1)c1cnn(Cc3c(F)ccc(C)c3F)c(=O)c1n2C | inactive
43 | CN(Cc1cncn1C)c1ncnc2ccc(-c3ccc4c(c3)OCO4)cc12 | inactive
44 | Cc1csc(CNc2ncnc3ccc(-c4ccoc4)cc23)c1 | inactive
45 | COc1cccc(C2=Nn3c(nnc3-c3ccccc3C)SC2)c1 | inactive
46 | O=C1Nc2ccccc2/C1=C\c1ccc(O)c(F)c1 | inactive
47 | O=C1CCCC2=C1C(c1cccc(Oc3ccccc3)c1)N=C(Nc1nc3ccccc3o1)N2 (stereo not given) | inactive
48 | COc1ccc(NC(=O)c2cnn3c(C)cc(C)nc23)cc1Cl | inactive

Row | SMILES | Potency
49 | COc1ccc(Nc2nc(-c3ccncc3)nc3ccccc23)cc1F | inactive
50 | Cc1cc2c(s1)c1cnn(Cc3cccc(F)c3)c(=O)c1n2C | inactive
51 | O=C1CCCC2=C1C(c1[nH]ncc1Cl)NC(=NCc1ccoc1)N2 (stereo not given) | inactive
52 | O=C1CCCC2=C1C1(CCC1)N=C(Nc1nc3ccccc3o1)N2 | inactive
53 | COc1cc(F)c(S(=O)(=O)N2CCN(S(=O)(=O)c3cccs3)CC2)c(F)c1 | inactive
54 | N#Cc1c(-c2ccc3ccccc3c2)no[n+]1[O-] | inactive
55 | CC1=C(C(=O)Nc2ccc(C)cc2)C(c2ccccc2Br)N=C(Nc2nc3ccccc3o2)N1 (stereo not given) | inactive
56 | C#CCOc1ccc(-c2no[n+]([O-])c2C#N)cc1 | inactive
57 | CC(=O)Nc1cccc(S(=O)(=O)N2CCN(S(=O)(=O)c3c(F)cccc3F)CC2)c1 | inactive
58 | Cc1ccc(-c2ccc(=O)n(CC(=O)NCCc3ncc[nH]3)n2)cc1 | inactive
59 | CC(=O)N1CCN(c2ccc(N)cc2)CC1 | inactive
60 | Cc1ccc(OCCn2c(CCNC(=O)C3CCC3)nc3ccccc32)cc1 | inactive
61 | c1cncc(-c2ccc(CNc3nc(-n4ccnc4)nc4ccccc34)cc2)c1 | inactive
62 | COc1ccc(-c2nc3ccccc3c(=O)n2Cc2ccco2)cc1COc1c(C)cccc1C | inactive
63 | CC(=O)N1CCN(c2ccc(NCc3cccc(C)c3)cc2)CC1 | inactive
64 | O=C(/C=C/c1ccccc1Cl)Nc1cccc([S+](=O)([O-])Nc2ccccc2F)c1 | inactive
65 | Cc1nc(C)c(-c2ccc3ncnc(N(C)Cc4sccc4C)c3c2)s1 | inactive
66 | Cc1cc2c(s1)c1cnn(Cc3c(Cl)cccc3Br)c(=O)c1n2C | inactive
67 | CCOc1ccc(CCNC(=O)c2cc3ccccc3o2)cc1OCC | inactive
68 | O=C(Nc1ccc(-c2nc3ccccc3[nH]2)cc1)c1ccc2ncsc2c1 | inactive
69 | CC(C)c1ccccc1-c1ncc(F)c(NCc2ccc(-c3cccnc3)s2)n1 | inactive
70 | O=C1CCCC2=C1C(c1[nH]ncc1Cl)N=C(Nc1nc3cc([S+](=O)([O-])N4CCOCC4)ccc3o1)N2 (stereo not given) | inactive
71 | Cc1cnc(-c2ccccc2C(C)C)nc1NCc1ccc(-c2ccnc(C(F)(F)F)c2)cc1 | inactive
72 | O=C(Nc1ccc2ccccc2c1)Nc1nnc(-c2ccc(F)cc2)s1 | inactive

Row | SMILES | Potency
73 | COc1cccc(C2c3c(ncn(-c4ccccc4C#N)c3=N)Oc3ccc4ccccc4c32)c1 (stereo not given) | inactive
74 | CC(C)c1ccccc1-c1nccc(NCc2ccc(-c3cccnc3)cc2)n1 | inactive
75 | Cc1cc(N2C(=O)c3ccccc3C2=O)no1 | inactive
76 | O=C(Cc1nnc(-c2cc3ccccc3[nH]2)o1)Nc1cc(C(F)(F)F)ccc1Cl | inactive
77 | Cc1c(P(=S)(c2ccccc2)c2ccccc2)c2ccccc2n1C/C=C/c1ccccc1 | inactive
78 | FC(F)(F)c1ccc(-c2nc(-c3nnc4n3CCCCC4)c(C(F)(F)F)o2)cc1 | inactive
79 | N#Cc1cccc(Nc2ncc(-c3cccc4ccccc34)o2)c1 | inactive
80 | Cc1ccc(NS(=O)(=O)c2ccc3c(c2)CCC(=O)N3)cc1 | inactive
81 | Cc1cc(C)nc(NC(=S)N2CCN(c3cccc(C#N)c3)CC2)c1 | inactive
82 | CCn1cnc2c(Nc3ccc(CCC(=O)N=C(N)N)cc3)nc(C#N)nc21 | inactive
83 | Cc1cn([C@H]2C[C@H](N[S+](=O)([O-])Cc3cccc(Cl)c3)[C@@H](CO)O2)c(=O)[nH]c1=O | inactive
84 | O=C1CCCC2=C1C(c1cccnc1Cl)N=C(Nc1nc3ccccc3o1)N2 (stereo not given) | inactive
85 | COc1ccc(C2c3c(n(CCCc4ccccc4)cnc3=N)Oc3ccc4ccccc4c32)cc1OC (stereo not given) | inactive
86 | COc1cc(-c2ccc3ncnc(NCCc4cnc[nH]4)c3c2)cc(OC)c1OC | inactive
87 | O=C(O)c1ccc2c(c1)C(=O)N([C@H](Cc1cccc3ccccc13)C(=O)O)C2=O | inactive
88 | COc1ccc(OCc2cc(C3Nc4ccccc4C(=O)N3Cc3ccccc3)ccc2OC)cc1 (stereo not given) | inactive
89 | Cc1cc(N[S+](=O)([O-])c2cc3c(cc2Cl)CCC(=O)N3)ccc1Cl | inactive
90 | O=S1(=O)N=C(Oc2ccc(C(F)(F)F)cc2)c2ccccc21 | inactive
91 | O=C(CCC#CCSc1nnc(-c2cccc3ccccc23)o1)c1ccccc1 | inactive
92 | Cc1c(-c2ccccc2)no[n+]1[O-] | inactive
93 | Cc1ccc(NS(=O)(=O)c2ccc3c(c2)CCCC(=O)N3)cc1C | inactive
94 | Cc1ccnc(NC(=S)N2CCN(c3ccc(Cl)c(Cl)c3)CC2)c1 | inactive
95 | Cc1ccc2nc3sc(C(=O)NCCCN(C)C)cc3cc2c1 | inactive
96 | NC(=O)C1CCN(c2nc(-c3ccccc3Br)cs2)CC1 | inactive

Row | SMILES | Potency
97 | Cc1cccc(C)c1OCc1cccc(C2Nc3ccccc3C(=O)N2Cc2ccco2)c1 (stereo not given) | inactive
98 | Cc1ccnc(NC(=S)N2CCN(c3cc(Cl)cc(Cl)c3)CC2)c1 | inactive
99 | O=C1CCCC2=C1C1(CCCC1)N=C(Nc1nc3cc(-c4ccccc4)ccc3o1)N2 | inactive
100 | CC(C)(C)OC(=O)N1CCN(c2ccc(NCc3cccc(-c4ccc(C#N)cc4)n3)cc2)CC1 | inactive
101 | COc1ccc(C2Nc3ccccc3C(=O)N2Cc2ccccn2)cc1COc1ccc(NC(C)=O)cc1 (stereo not given) | inactive
102 | COc1cc(O)c(C(CC(=O)N2CCCC(C(C)C)C2)c2ccc3c(c2)OCO3)c(OC)c1 (stereo not given) | inactive
103 | CCOC(=O)c1c(-c2ccc(OC)cc2)csc1NC(=O)C1CCCO1 (stereo not given) | inactive
104 | Cc1csc(CNc2ncnc3ccc(-c4ccc5c(c4)OCO5)cc23)c1 | inactive
105 | O=C1Cc2cc(S(=O)(=O)N3CCN(c4ccc(Br)cc4)CC3)ccc2N1 | inactive
106 | COc1ccc(C2=Nn3c(nnc3-c3ccccc3OC)SC2)cc1O[C@H]1CCOC1 | inactive
107 | CCOc1ccc(CCNC(=O)CN(C)C)cc1OCC | inactive
108 | COc1cccc(C2c3c(ncn(-c4cccc(F)c4)c3=N)Oc3ccc4ccccc4c32)c1 (stereo not given) | inactive
109 | CC(=O)NC(C)c1cc(Cl)c2ccccc2c1O (stereo not given) | inactive
110 | O=S(=O)(c1cccc(F)c1)N1CCN(S(=O)(=O)c2ccc3c(c2)OCCO3)CC1 | inactive
111 | Cc1ccc(OCCn2c(CCNC(=O)c3cccc(N)c3)nc3ccccc32)cc1 | inactive
112 | CCOc1ccc(CNc2ccc(-c3nc4ccccc4[nH]3)cc2)cc1 | inactive
113 | COc1ccc(C2Nc3ccccc3C(=O)N2Cc2ccc(C(C)(C)C)cc2)cc1COc1ccc(NC(C)=O)cc1 (stereo not given) | inactive
114 | COc1cccc(C2=Nn3c(nnc3-c3cccc(OC)c3OC)SC2)c1 | inactive
115 | CC(=O)c1cccc(NC(=O)Nc2nnc(-c3ccncc3)s2)c1 | inactive
116 | Cc1cc2c(s1)c1cnn(Cc3ccc(C(C)C)cc3)c(=O)c1n2C | inactive
117 | Cc1cccc2oc(NC3=NC(c4[nH]ncc4Cl)C4=C(CCCC4=O)N3)nc12 (stereo not given) | inactive
118 | Cc1cc2c(s1)c1cnn(Cc3ccc(S(C)(=O)=O)cc3)c(=O)c1n2C | inactive
119 | Cc1ccccc1C(=O)N1CCc2cc(-n3cc(NC(=O)Cc4ccccc4)cn3)ccc21 | inactive
120 | O=S(=O)(c1ccc2c(c1)OCCO2)N1CCN(S(=O)(=O)c2ccccc2F)CC1 | inactive
